Measurements reported in PubChem BioAssay (NCATS).
Several values for one entry are separate records, joined by “and”; a condition that tells them apart may be missing. Equal values may be shown once. Unmarked numbers belong to inactive results. Inconclusive results are not listed. Where a call stands in place of a potency, no number is given. Activity calls are given as the source filed them. Unless noted, the call rests on the fitted dose curve; in most records, active means well fitted curve in the direction sought with a large enough effect; inconclusive means small, poorly fitted or top-dose-only effect, or another doubt; inactive means no such curve, though single readings can be large; an effect the other way counts as inactive or inconclusive.

Assays:
[1] = HTS Assay for Allosteric Antagonists of the Human D2 Dopamine Receptor: Hit Validation in HTRF (AID 624455);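 further: stable D1 dopamine receptor cell line scored for blocking the D1 response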
Procedure, shortened: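 Hits were examined in an HTRF assay using cells stably expressing the D1 dopamine receptor, scoring inhibition of the D1-mediated response. The preceding primary screen tracked calcium flux after an EC80 dopamine addition in force-coupled, inducible Hek293 Trex D2 cells.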

[2] = molecular target: Arylsulfatase A (Homo sapiens) (UniProt P15289); assay: qHTS screen for enhancers of Arylsulfatase A (ASA1): LOPAC Validation Assay (AID 720538)
Procedure, shortened: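 Read-out: fluorescence at Ex=525/Em=598 nm after 1N NaOH final stop. Patient fibroblasts carrying ASA-I179S had 48h compound exposure, then 14h room-temperature pNCS hydrolysis (0.5mM final) in lysis buffer. Signal increase = enhanced activity.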

[3] = qHTS for Activators of Parkin Expression: LOPAC Validation Assay (NLuc Reporter) (AID 720572; further: potency means the concentration at half of the fitted maximal effect)
Procedure, shortened: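 Neuronal cells with a Parkin promoter-driven FLuc/NLuc coincidence reporter were treated 24 h at 37 C in 7-point dose response (LOPAC). NLuc luminescence read after FLuc; signals normalized to DMSO and positive control (100%).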

[4] = qHTS for compounds that reverse cellular toxicity of Amyloid beta (A-beta) peptide in yeast: LOPAC Validation Assay (AID 720559)
Procedure, shortened: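 OD600 growth readout after 48 hr at 30 C; A-beta-toxic yeast plus pinned compounds in medium. Normalization: DMSO = negative, equimolar FeCl3 + clioquinol = positive.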

[5] = qHTS assay for small molecule activators of the p53 signaling pathway (AID 651743; active means well fitted activation curve with a large enough effect in the signal ratio, not every such curve was filed as active; the % refers to the signal ratio; further: series mostly up to about 92 µM); settings: HCT-116 p53RE-bla, beta-lactamase FRET ratio, 16 h; activation: stronger effect = higher value
Procedure, shortened: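 HCT-116 p53RE-bla, 4,000 cells/well; 5 h settle; cpd/DMSO 16 h, 37 C; LiveBLAzer B/G 2 h RT; fluorescence intensity.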

[6] = qHTS assay for small molecule disruptors of the mitochondrial membrane potential - 1 hr assay (AID 651754; calls by dose curve; further: nearly all actives have a fitted effect of over 35% in size; further: potency means the concentration at half of the fitted maximal effect)
Procedure, shortened: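 HepG2 cells, attached overnight at 37C, were exposed to compound or DMSO vehicle for 1 hr at 37C, 5% CO2, then stained with Mito-MPS dye for 30 min. Red aggregate versus green monomer fluorescence reports membrane potential.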

[7] = qHTS assay for small molecule disruptors of the mitochondrial membrane potential - 5 hr assay (AID 651755; calls by dose curve; further: nearly all actives have a fitted effect of over 40% in size; further: potency means the concentration at half of the fitted maximal effect)
Procedure, shortened: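 HepG2 cells (2,000/well), attached overnight, exposed to compound 5 hr at 37C, then Mito-MPS dye 30 min. Fluorescence read for monomers (490/535 nm) and aggregates (540/590 nm).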

[8] = molecular target: Tumor necrosis factor (Homo sapiens) (UniProt P01375); assay: qHTS assay to identify small molecules that stimulate Tumor Necrosis Factor-alpha (TNF-alpha) secretion (AID 651757; active means well fitted curve in the direction sought with a large enough effect in the signal ratio; the % refers to the signal ratio)
Procedure, shortened: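 THP-1 cells were exposed to compounds for 17 hrs at 37 C, after which secreted TNF-alpha was measured by homogeneous HTRF (TR-FRET) using cryptate- and XL665-labeled anti-TNF-alpha antibodies, read after 3 hr at room temperature.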

[9] = qHTS assay for environmental chemicals that activate the Aryl hydrocarbon Receptor (AhR) signaling pathway (AID 651777); settings: 1A2-DRE human hepatoma cells, luciferase, 24 h; activation: stronger effect = higher value; further: nearly all actives have a fitted effect of over 15% in size; further: potency means the concentration at half of the fitted maximal effect
Procedure, shortened: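 Reporter gene assay: hepatoma cells with DRE/CYP1A2-luciferase, 24 hr compound incubation at 37 C, 5% CO2, luminescence after One-Glo (30 min, RT).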

[10] = molecular target: Peroxisome proliferator-activated receptor alpha (Homo sapiens) (UniProt Q07869); assay: qHTS assay for small molecule agonists of the peroxisome proliferator-activated receptor alpha (PPARalpha) signaling pathway (AID 651778); settings: PathHunter PPARalpha complementation, chemiluminescence, 6 h; stronger effect = higher value
Procedure, shortened: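 Enzyme-fragment complementation assay in which ligand-bound PPARalpha translocates and forms an active enzyme that generates chemiluminescence. Cells were plated overnight, exposed to compound for 6 hr at 37 C, and then given detection reagent for 60 min at room temperature.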

[11] = qHTS assay for small molecule agonists of the antioxidant response element (ARE) signaling pathway (AID 651741; active means well fitted activation curve with a large enough effect in the signal ratio; the % refers to the signal ratio)
Procedure, shortened: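 HepG2 ARE-bla cells plated at 2,000 cells/well and incubated 5 h at 37 C/5% CO2 received 23 nL compound in DMSO. After 16 h at 37 C, LiveBLAzer B/G FRET substrate was applied for 2 h at room temperature and fluorescence read.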

[12] = molecular target: Nuclear receptor ROR-gamma (Homo sapiens) (UniProt P51449); assay: qHTS assay for small molecule antagonists of the retinoid-related orphan receptor gamma (ROR-gamma) signaling pathway (AID 651802); further: series mostly up to about 92 µM; nearly all actives have a fitted effect of over 60% in size
Procedure, shortened: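 CHO cells carrying TET-inducible ROR-gamma and an ROR response element–luciferase reporter were exposed to compound, then induced with doxycycline. After 16hr at 37C, luminescence was read; lower signal indicates antagonism.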

[13] = molecular target: Tyrosine-protein kinase Yes (Homo sapiens) (UniProt P07947); assay: qHTS for small molecule inhibitors of Yes1 kinase: Primary Screen (AID 686947); further: potency means the concentration at half of the fitted maximal effect; nearly all actives have a fitted effect of over 60% in size
Procedure, shortened: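 ADP-Glo luminescence readout; final 4 nM Yes1, 0.1 mM ATP, 0.3 mg/mL poly(E4Y), Tris pH 7.5, MgCl2, DTT, Brij-35. 20 min compound preincubation, 60 min reaction at RT. Normalized to DMSO wells with and without enzyme.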

[14] = qHTS for small molecule inhibitors of Yes1 kinase: Counter Assay (AID 686950);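 further: no kinase present so only ADP-Glo detection of a fixed ADP amount is tested; luminescence from ADP-Glo reporting ADP in a fixed ATP and ADP mixture; series mostly up to about 77 µM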
Procedure, shortened: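 Enzyme-free detection counter-screen: compounds preincubated 20 min in buffer, then 0.08 mM ATP plus 0.02 mM ADP added for 60 min at room temperature; ADP-Glo luminescence. Buffer 50 mM Tris pH 7.5, 10 mM MgCl2, 150 mM NaCl; normalized to ATP+ADP and ATP-only controls.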

[15] = qHTS assay to identify small molecules that stimulate interleukin-8 (IL-8) secretion (AID 651758; active means well fitted activation curve with a large enough effect in the signal ratio; the % refers to the signal ratio)
Procedure, shortened: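 THP-1 cells (2000/well) exposed to compound 16 h at 37 C; secreted IL-8 then detected by HTRF with cryptate- and XL665-labelled anti-IL-8 antibody pair after 1-3 h at room temperature.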

Chain of Tumor necrosis factor (Homo sapiens) (P01375 whole entry, looked up): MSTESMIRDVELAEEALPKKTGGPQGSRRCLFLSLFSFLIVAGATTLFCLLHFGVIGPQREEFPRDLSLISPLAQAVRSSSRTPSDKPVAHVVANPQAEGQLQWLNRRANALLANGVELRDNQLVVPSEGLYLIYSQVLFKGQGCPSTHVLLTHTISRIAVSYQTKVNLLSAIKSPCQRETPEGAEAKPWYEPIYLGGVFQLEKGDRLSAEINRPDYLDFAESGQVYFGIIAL
Chain of Peroxisome proliferator-activated receptor alpha (Homo sapiens) (Q07869 whole entry, looked up, the tested form may be a part): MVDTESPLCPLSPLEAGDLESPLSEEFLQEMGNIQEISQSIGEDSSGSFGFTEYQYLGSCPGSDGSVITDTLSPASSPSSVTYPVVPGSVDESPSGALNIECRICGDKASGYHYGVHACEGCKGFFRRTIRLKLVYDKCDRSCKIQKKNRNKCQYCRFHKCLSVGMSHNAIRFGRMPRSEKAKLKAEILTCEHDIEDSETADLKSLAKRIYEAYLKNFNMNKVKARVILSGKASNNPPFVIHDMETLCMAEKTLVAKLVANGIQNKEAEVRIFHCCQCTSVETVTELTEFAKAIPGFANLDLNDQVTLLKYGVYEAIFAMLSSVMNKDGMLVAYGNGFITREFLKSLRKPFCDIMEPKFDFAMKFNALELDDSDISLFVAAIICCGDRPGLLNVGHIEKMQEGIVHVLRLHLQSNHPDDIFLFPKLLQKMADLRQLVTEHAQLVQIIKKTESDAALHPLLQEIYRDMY
Chain of Arylsulfatase A (Homo sapiens) (P15289 whole entry, looked up): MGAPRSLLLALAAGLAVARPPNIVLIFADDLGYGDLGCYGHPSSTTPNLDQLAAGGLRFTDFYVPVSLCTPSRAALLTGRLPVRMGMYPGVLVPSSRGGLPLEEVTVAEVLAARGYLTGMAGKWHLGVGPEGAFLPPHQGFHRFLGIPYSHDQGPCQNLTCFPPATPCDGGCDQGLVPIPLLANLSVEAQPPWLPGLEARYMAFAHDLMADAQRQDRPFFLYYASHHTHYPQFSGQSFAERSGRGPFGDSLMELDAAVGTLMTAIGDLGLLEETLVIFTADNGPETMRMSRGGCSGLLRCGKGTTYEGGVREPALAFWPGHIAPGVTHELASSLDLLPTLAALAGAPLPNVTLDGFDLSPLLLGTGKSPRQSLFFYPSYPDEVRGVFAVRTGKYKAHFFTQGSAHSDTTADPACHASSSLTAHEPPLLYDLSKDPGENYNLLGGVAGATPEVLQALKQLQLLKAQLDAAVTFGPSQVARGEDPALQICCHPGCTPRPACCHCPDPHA
Chain of Nuclear receptor ROR-gamma (Homo sapiens) (P51449 whole entry, looked up): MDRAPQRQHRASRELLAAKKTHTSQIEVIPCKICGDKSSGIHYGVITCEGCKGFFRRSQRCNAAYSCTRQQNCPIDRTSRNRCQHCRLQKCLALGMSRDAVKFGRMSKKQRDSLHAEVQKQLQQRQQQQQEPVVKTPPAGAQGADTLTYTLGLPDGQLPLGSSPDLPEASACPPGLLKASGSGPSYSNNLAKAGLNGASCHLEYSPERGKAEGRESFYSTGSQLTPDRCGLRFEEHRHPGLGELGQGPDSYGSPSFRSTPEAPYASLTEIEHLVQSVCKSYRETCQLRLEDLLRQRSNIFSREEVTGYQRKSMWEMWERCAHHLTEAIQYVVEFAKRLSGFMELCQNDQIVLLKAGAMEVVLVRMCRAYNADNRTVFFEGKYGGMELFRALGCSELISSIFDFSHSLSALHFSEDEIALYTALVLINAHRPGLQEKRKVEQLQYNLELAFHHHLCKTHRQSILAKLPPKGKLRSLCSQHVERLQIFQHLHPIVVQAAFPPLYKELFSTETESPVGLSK
Chain of Tyrosine-protein kinase Yes (Homo sapiens) (P07947 whole entry, looked up): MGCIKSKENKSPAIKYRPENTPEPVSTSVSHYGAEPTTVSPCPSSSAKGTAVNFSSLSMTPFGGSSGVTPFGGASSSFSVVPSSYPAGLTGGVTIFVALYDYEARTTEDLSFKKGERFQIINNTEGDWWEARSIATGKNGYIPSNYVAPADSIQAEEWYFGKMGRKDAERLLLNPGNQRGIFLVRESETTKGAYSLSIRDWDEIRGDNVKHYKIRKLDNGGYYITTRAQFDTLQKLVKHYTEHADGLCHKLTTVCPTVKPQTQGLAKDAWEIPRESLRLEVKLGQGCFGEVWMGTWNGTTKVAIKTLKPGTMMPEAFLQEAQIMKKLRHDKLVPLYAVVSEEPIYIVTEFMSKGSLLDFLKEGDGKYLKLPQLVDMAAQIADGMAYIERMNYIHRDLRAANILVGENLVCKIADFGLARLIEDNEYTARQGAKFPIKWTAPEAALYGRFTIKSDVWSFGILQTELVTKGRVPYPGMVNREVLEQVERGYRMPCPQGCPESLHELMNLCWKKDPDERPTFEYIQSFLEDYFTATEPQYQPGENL

For `CCCC(C(=O)OCCN(CC)CC)(c1ccccc1)c1ccccc1`, the Potency [1] was “inactive”, the Potency [2] was “inactive” and the Potency [3] was “inactive”.

In the case of `NC(=O)c1cn(Cc2c(F)cccc2F)nn1`, the Potency [1] is reported as “inactive”, the outcome [4] is reported as “inactive” and the Potency [3] is reported as “inactive”.

In the case of `NCCCNCCSP(=O)(O)O`, the Potency [1] is reported as “inactive”, the outcome [4] is reported as “inactive” and the Potency [3] is reported as “inactive”.

In the case of `C[N+](C)(C)CCOC(N)=O`, the Potency [1] is reported as “inactive”, the outcome [4] is reported as “inactive” and the Potency [3] is reported as “inactive”.

With `CCN(CC)CCCN(c1ccccc1)C1Cc2ccccc2C1` the Potency [1] was “inactive”, the Potency [2] was “inactive” and the Potency [3] was “inactive”.

With `CCCNC(C)C(=O)Nc1ccccc1C` (centres undefined) the Potency [1] was “inactive”, the outcome [4] was “inactive” and the Potency [3] was “inactive”.

In the case of `CC(=O)OCC1=C(C(=O)O)N2C(=O)[C@@H](NC(=O)Cc3cccs3)[C@H]2SC1`, the Potency [1] is reported as “inactive” and the Potency [3] is reported as “inactive”.

For `COC(=O)[C@H]1[C@H]2C[C@@H]3c4[nH]c5cc(OC)ccc5c4CCN3C[C@H]2C[C@@H](OC(=O)c2cc(OC)c(OC)c(OC)c2)[C@@H]1OC`, the activation [5] was 3.91% and 8.14%, the Potency [6] was 21.1 µM (active) and the Potency [7] was 26.6 µM (active). The outcome [8] was “inactive”, the activation [9] was 3.95% and 8.69% and the max response [10] was 4.44% and 8.97%. The outcome [4] was “inactive” and the Potency [3] was “inactive”.

With `CC(C)NCC(O)c1cc(O)cc(O)c1` (centres undefined) the Potency [2] was “inactive”.

In the case of `Cc1ccc(/C(=C\CN2CCCC2)c2ccccn2)cc1`, the Potency [1] is reported as “inactive” and the Potency [3] is reported as “inactive”.

For `CCNC(=O)N1CCN(CCCC(c2ccc(F)cc2)c2ccc(F)cc2)CC1`, the Potency [1] was “inactive”, the outcome [4] was “inactive” and the Potency [3] was “inactive”.

In the case of `C[C@]12CCC(=O)C=C1CC[C@@H]1[C@@H]2CC[C@@]2(C)[C@H]1CC[C@]2(O)C(=O)CO`, the Potency [1] is reported as “inactive” and the Potency [3] is reported as “inactive”.

For `CCn1cc(C(=O)O)c(=O)c2cc3c(cc21)OCO3`, the Potency [1] was “inactive”, the outcome [4] was “inactive” and the Potency [3] was “inactive”.

With `CCN1CCC[C@H]1CNC(=O)c1c(O)c(Cl)cc(Cl)c1OC` the Potency [1] was “inactive”, the outcome [4] was “inactive” and the Potency [3] was “inactive”.

In the case of `CNCCC(Oc1ccccc1OC)c1ccccc1` (centres undefined), the Potency [1] is reported as “inactive” and the Potency [3] is reported as “inactive”.

In the case of `CCCCNc1c(C(=O)OCC)c(C)nc2c1cnn2CC`, the Potency [1] is reported as “inactive” and the Potency [3] is reported as “inactive”.

For `O=C1NCN(c2ccccc2)C12CCN(CCCC(c1ccc(F)cc1)c1ccc(F)cc1)CC2`, the Potency [1] was “inactive” and the Potency [3] was “inactive”.

In the case of `CN(C)C(=O)Oc1cccc([N+](C)(C)C)c1`, the Potency [1] is reported as “inactive” and the Potency [3] is reported as “inactive”.

With `NC(Cc1ccc(Cl)cc1)C(=O)O` (centres undefined) the Potency [1] was “inactive”, the outcome [4] was “inactive” and the Potency [3] was “inactive”.

With `c1cc(CN2CCCCC2)cc(OCCCNc2nc3ccccc3s2)c1` the Potency [1] was “inactive” and the Potency [3] was “inactive”.

In the case of `O=C(O)CP(=O)(O)O`, the Potency [2] is reported as “inactive”, the outcome [4] is reported as “inactive” and the Potency [3] is reported as “inactive”.

In the case of `CN=C(NC#N)NCCSCc1nc[nH]c1C`, the Potency [11] is reported as “inactive”, the outcome [8] is reported as “inactive” and the activation [9] is reported as 2.08%. The max response [10] was 0.401%, the Potency [12] was “inactive” and the outcome [4] was “inactive”. For the same molecule, the Potency [3] was “inactive”.

In the case of `Cc1cc(C)c(/C=C2\C(=O)Nc3ccccc32)[nH]1`, the Potency [13] is reported as 1.37 µM (active), the outcome [14] is reported as “inactive” and the outcome [4] is reported as “inactive”. For the same molecule, the Potency [3] was “inactive”.

In the case of `CCOC(=O)C1=C(C)NC(C)=C(C(=O)OC)C1c1cccc([N+](=O)[O-])c1` (centres undefined), the Potency [1] is reported as “inactive”, the outcome [4] is reported as “inactive” and the Potency [3] is reported as 1.46 µM (active).

For `Brc1c(NC2=NCCN2)ccc2nccnc12`, the Potency [1] was “inactive”, the outcome [4] was “inactive” and the Potency [3] was “inactive”.

With `CN(C)CCCN1c2ccccc2Sc2ccccc21` the Potency [1] was “inactive”, the outcome [4] was “inactive” and the Potency [3] was “inactive”.

With `OCCN1CCN(CCCN2c3ccccc3C=Cc3ccccc32)CC1` the Potency [1] was “inactive” and the Potency [3] was “inactive”.

For `OCCN1CCN(CC/C=C2/c3ccccc3Sc3ccc(C(F)(F)F)cc32)CC1`, the Potency [1] was “inactive” and the Potency [3] was “inactive”.

In the case of `CC(=O)Nc1nnc(S(N)(=O)=O)s1`, the Potency [11] is reported as “inactive”, the activation [5] is reported as -5.68% and the activation [9] is reported as -1.84%. The max response [10] was -2.77%, the outcome [4] was “inactive” and the Potency [3] was “inactive”.

For `CCn1ccnc1CC1COc2ccccc2O1` (centres undefined), the Potency [1] was “inactive”, the outcome [4] was “inactive” and the Potency [3] was “inactive”.

In the case of `CCCCOCCOCCOCc1cc2c(cc1CCC)OCO2`, the Potency [11] is reported as “inactive”, the Potency [6] is reported as “inactive” and the Potency [7] is reported as “inactive”. The outcome [8] was “inactive”, the activation [9] was 5.54% and 1.27% and the max response [10] was -0.481% and -4.29%.

With `Cc1nc2ccccn2c(=O)c1CCN1CCC(C(=O)c2ccc(F)cc2)CC1` the Potency [1] was “inactive”, the outcome [4] was “inactive” and the Potency [3] was “inactive”.

For `C[N+](C)(C)CCOC(=O)CCC(=O)OCC[N+](C)(C)C`, the Potency [1] was “inactive” and the Potency [3] was “inactive”.

In the case of `Cc1nnc(SCC2=C(C(=O)O)N3C(=O)[C@@H](NC(=O)Cn4cnnn4)[C@H]3SC2)s1`, the Potency [1] is reported as “inactive” and the Potency [3] is reported as “inactive”.

For `O=C(O)CN(CCOCCOCCN(CC(=O)O)CC(=O)O)CC(=O)O`, the Potency [1] was “inactive”, the outcome [4] was “inactive” and the Potency [3] was “inactive”.

For `CN(C(=O)CCCOc1ccc2[nH]c(=O)ccc2c1)C1CCCCC1`, the Potency [2] was “inactive”, the outcome [4] was “inactive” and the Potency [3] was “inactive”.

For `Cc1ccc(=O)n(-c2ccccc2)c1`, the Potency [1] was “inactive”, the outcome [4] was “inactive” and the Potency [3] was “inactive”.

With `CCOC(=O)c1cnc2c(cnn2CC)c1NN=C(C)C` the Potency [1] was “inactive” and the Potency [3] was “inactive”.

In the case of `NC(=Nc1ccccc1)Nc1ccccc1`, the activation [5] is reported as -3.94% and -5.84%, the outcome [8] is reported as “inactive” and the Potency [15] is reported as “inactive”. The Potency [9] was 12.6 µM (active), the max response [10] was -2.99% and 6.68% and the Potency [12] was “inactive”.

For `C[C@]12CC[C@@H]3c4ccc(O)cc4C[C@@H](CCCCCCCCCS(=O)CCCC(F)(F)C(F)(F)F)[C@H]3[C@@H]1CC[C@@H]2O` (some centres undefined), the Potency [1] was “inactive”, the outcome [4] was “inactive” and the Potency [3] was “inactive”.

With `COc1cc2c(cc1OC)-c1cc(=Nc3c(C)cc(C)cc3C)n(C)c(=O)n1CC2` the Potency [1] was “inactive” and the Potency [3] was “inactive”.

For `CCCCCN(CCCCC)C(=O)C(CCC(=O)O)NC(=O)c1ccc(Cl)c(Cl)c1` (centres undefined), the Potency [2] was “inactive”, the outcome [4] was “inactive” and the Potency [3] was “inactive”.
